Assay outcomes: PubChem, National Center for Advancing Translational Sciences (NCATS)
ELG1 repair inh – qHTS screen for small molecules that inhibit ELG1-dependent DNA repair in human embryonic kidney (HEK293T) cells expressing luciferase-tagged ELG1 | HEK293T ELG1-luciferase reporter, luminescence, 16 h; DNA damage induced by 5-fluorouridine | Potency, µM (doses to about 46.1 µM), for the others: at the top dose activity change, negative = inhibition, usual class: inhibitors | 2.3% of 330,000 active | AID 504467, 2011; also: % is scaled to controls: 0 for no effect and ±100 for the full control effect; nearly all actives have a fitted effect of over 55% in size
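Luminescence from the luciferase reporter, measured 30 min after ONE-Glo reagent at room temperature, was the read-out. Beforehand, 2,000 cells per well were exposed for 16 hr at 37 °C to 5-fluorouridine together with compound or vehicle.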
NPC1 promoter act – qHTS Assay for NPC1 Promoter Activators; Huh7 NPC1 promoter luciferase reporter, 24 h; Potency, µM (highest dose often 9.22 µM), for the others: at the top dose activation, hits mostly activators; 2.4% of 320,000 active; also: % of control where 0% means no effect; nearly all actives have a fitted effect of over 60% in size
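Stably transfected Huh7 (NPC1 promoter→luciferase), 1500 cells/well in Opti-MEM + 10% FBS, 2 h settle, then compound 24 h at 37 °C. Luminescence after 10 min with Amplite reagent.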
FLuc counter – qHTS profiling assay for firefly luciferase inhibitor/activator using purifed enzyme and Km concentrations of substrates (counterscreen for miR-21 project). Luciferin 4-monooxygenase (Photinus pyralis), P08659. Potency, µM (highest dose often 57.5 µM), for inactives: at the highest dose activity change, negative = inhibition, usual class: inhibitors. AID 588342, 2011. purified FLuc, Km substrates, luminescence inhibition. 6.9% of 360,000 active;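 also: plate controls were vehicle for no effect and reference inhibitor for full effect; nearly all actives have a fitted effect of over 55% in size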
Target sequence (P08659 whole entry, looked up): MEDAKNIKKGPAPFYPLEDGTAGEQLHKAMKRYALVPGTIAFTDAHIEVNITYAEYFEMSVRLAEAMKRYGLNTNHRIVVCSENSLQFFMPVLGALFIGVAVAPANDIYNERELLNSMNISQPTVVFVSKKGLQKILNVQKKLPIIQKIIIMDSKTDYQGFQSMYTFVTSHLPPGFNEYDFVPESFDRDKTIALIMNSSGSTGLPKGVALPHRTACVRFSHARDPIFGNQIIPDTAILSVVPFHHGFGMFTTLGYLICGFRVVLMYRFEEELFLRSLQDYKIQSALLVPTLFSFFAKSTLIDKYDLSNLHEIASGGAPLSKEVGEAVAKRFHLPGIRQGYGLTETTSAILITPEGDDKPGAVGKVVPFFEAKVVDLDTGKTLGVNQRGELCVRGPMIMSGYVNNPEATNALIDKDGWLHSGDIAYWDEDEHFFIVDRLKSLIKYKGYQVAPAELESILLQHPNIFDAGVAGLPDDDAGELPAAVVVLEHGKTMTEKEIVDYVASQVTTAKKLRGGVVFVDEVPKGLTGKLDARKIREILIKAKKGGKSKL
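Purified P. pyralis luciferase, 10 nM final, with Km-level 10 uM D-luciferin and 10 uM ATP in 50 mM Tris acetate pH 7.5, 10 mM Mg acetate, 0.01% Tween-20, 0.05% BSA; 6-point qHTS titration about 60 µM downward; luminescence read.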
ELG1 genotox – qHTS screen for small molecules that induce genotoxicity in human embryonic kidney (HEK293T) cells expressing luciferase-tagged ELG1; AID 504466, 2011; HEK293T ELG1-luciferase reporter, luminescence, 16 h; 1.3% of 330,000 active; Potency, µM (series often up to 46 µM), for inactives: at the highest dose activity change, positive = activation, most hits filed as activators; also: % of control where 0% means no effect; nearly all actives have a fitted effect of over 60% in size
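Genotoxic stress is detected as increased luminescence from luciferase-tagged ELG1 in HEK293T cells, measured with ONE-Glo after a 16 hr treatment at 37 °C.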
Rab9 prom act – qHTS Assay for Rab9 Promoter Activators | 2.8% of 320,000 active | AID 485297, 2010 | Huh7 Rab9 promoter-luciferase reporter, luminescence, 24 h | Potency, µM (top dose mostly 9.22 µM), for the others: at the top dose activation, negative = inhibition, actives largely listed as activators; also: % of control where 0% means no effect; nearly all actives have a fitted effect of over 60% in size
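Huh7 reporter line, Rab9 promoter upstream of luciferase. Compound exposure 24 h at 37 °C in reduced-serum medium with 10% FBS. Read-out: luminescence.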
SMN2 splice enh – qHTS Assay for Enhancers of SMN2 Splice Variant Expression. Potency, µM (doses to about 46.1 µM), for inactives: at the highest dose activity change, positive = activation, hits mostly activators. AID 1458, 2008. 2.8% of 210,000 active. HEK293 SMN2-luciferase splicing reporter, luminescence, 30-36 h; also: % of control where 0% means no effect; nearly all actives have a fitted effect of over 55% in size
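HEK293 cells carry an SMN2 minigene-luciferase reporter in which exon 7 inclusion puts luciferase in frame. Cells were seeded at 2000 cells/well, attached for 10-12 hours, then exposed to compounds for 30-36 hours at 37C before ONE-Glo luminescence.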
Numbers without * were called inactive; ? = inconclusive; . = no result shown; [ ] = dose if it differs, or a comment. Hits are enriched below; roughly 9.2% of the tested compounds scored in any of these assays. Calls follow the shape of the dose curve; as a rule, active = well fitted curve in the direction sought with a large enough effect; inconclusive = small, poorly fitted or top-dose-only effect, or another doubt; inactive = no such curve, though single readings can be large; an effect the other way counts as inactive or inconclusive. Potency is read from the fitted curve at half-maximal effect.

SMILES | ELG1 repair inh | NPC1 promoter act | FLuc counter | ELG1 genotox | Rab9 prom act | SMN2 splice enh
O=C(Cn1nnc2ccccc21)c1ccc(Br)cc1 | ? | 30% | 24µM* | 10% | ? | .
O=C(O)c1ccc(N/N=C/c2cccc(C(F)(F)F)c2)cc1 | ? | 0.56µM* | 3.4µM* | ? | 0.63µM* | .
COc1ccc(-n2nc(C(=O)Nc3ccc(OC)c(OC)c3)c3c4ccccc4n(C)c3c2=O)cc1 | 8.2µM* | -1% | 4% | 17% | 0% | -4%
N#Cc1c(C(F)(F)F)cc(-c2ccc(F)cc2)[nH]c1=O | 18µM* | 1% | ? | -4% | -1% | -5%
COc1ccc(OC2C(=O)N(Cc3ccc4c(c3)OCO4)C2c2sccc2C)cc1 (stereo not drawn) | ? | 0% | -1% | -11% | 3% | 2%
Cc1ccc(C)c(OCc2nc3ccccc3n2C)c1 | . | . | ? | . | . | 8%
Cc1cc(C(=O)COC(=O)c2ccc(F)cc2F)c(C)n1C1CC1 | ? | 2.5µM* | 0.38µM* | ? | 2.8µM* | .
COc1ccccc1OCCCOc1ccc([N+](=O)[O-])cc1Cl | ? | ? | 5.4µM* | 16% | 4.5µM* | ?
COc1ccccc1-c1cnn2c(NCc3ccccc3)cc(C)nc12 | 29% | 16% | 17µM* | 5% | 24% | .
O=C(c1cnn2c(C(F)F)cc(-c3ccccc3)nc12)N1CCN(Cc2ccc3c(c2)OCO3)CC1 | ? | -3% | -1% | -14% | -1% | .
O=C(O)c1ccccc1SCc1nc2ccccn2c1Br | 8% | 0% | ? | 2% | 1% | 6%
NC(=O)C1CCN(c2nc(-c3cccc(N)c3)cs2)CC1 | ? | 3% | ? | ? | 2% | .
CCOC(=O)N/N=C\c1ccc(C)s1 | ? | 14% | ? | 12% | 28% | -16%[1.84 µM]
O=C(c1cccc(C(=O)N2CCN(Cc3ccccc3)CC2)c1)N1CCN(Cc2ccccc2)CC1 | ? | -5% | 0% | -12% | -7% | -72%
CC[C@]12c3[nH]c4ccc(Cl)cc4c3CCN1C(=O)[C@@H](CC(=O)NC/C=C(\C)CCC=C(C)C)C[C@@H]2C(=O)N1CCN(C(=O)c2ccco2)CC1 | ? | . | . | 7% | . | .
C=CC[C@@H](CC(=O)N(CCO)Cc1ccccc1)C(=O)NC[C@H](OC(=O)[C@@H](CC=C)Cc1ccc(F)cc1)c1ccccc1 | 5.8µM* | . | . | -8% | . | .
